Experimental data: ChEMBL document CHEMBL1157539, “Thousands of chemical starting points for antimalarial lead identification” (Nature, 2010)

Assays:
Assay type in all cases: functional
Plasmodium falciparum [1] = test: GSK_TCMDC: Inhibition of Plasmodium falciparum 3D7 in whole red blood cells, using parasite LDH activity as an index of growth. Test compounds present at 2uM
Plasmodium falciparum [2] = test: GSK_TCMDC: Inhibition of Plasmodium falciparum Dd2 in whole red blood cells, using parasite LDH activity as an index of growth. Test compounds present at 2uM
HepG2 = test: GSK_TCMDC: Percent inhibition of human HepG2 cell line. Test compounds present at 10uM.

| SMILES | Inhibition (Plasmodium falciparum [1]) [%] | Inhibition (Plasmodium falciparum [2]) [%] | Inhibition (HepG2) [%] |
| --- | --- | --- | --- |
| COc1cc(Nc2ccc3cc(S(=O)(=O)N4CCCCC4C)ccc3n2)cc(OC)c1OC (stereo not drawn) | 88 | 78 | 0 |
| O=C(/C=C/c1ccc(Cl)c(Cl)c1)N1CCC(CN2CCC(c3c[nH]c4ccncc34)CC2)CC1 | 100 | 72 | 44 |
| CCOC(=O)c1c(NC(=O)c2ccccc2)sc2c(O)c(CNC3CCCCC3)ccc12 | 99 | 98 | 6 |
| O=C(Nc1ccc2ccccc2c1)N1CCC(NCc2cccc([N+](=O)[O-])c2)CC1.O=C(O)C(F)(F)F | 98 | 0 | 0 |
| CC(C)OC(=O)c1ccccc1S(N)(=O)=O | 97 | 0 | 0 |
| O=[N+]([O-])c1cc(/C=N/Nc2nc3nonc3nc2Nc2ccc(F)cc2)c(Cl)cc1Cl | 98 | 13 | 5 |
| Oc1c(C=Nn2cnnc2)sc2ccccc12 | 93 | 68 | 0 |
| O=C(O)C(F)(F)F.c1ccc2[nH]c(-c3ccc(-c4ccc(CN5CCCCC5)cc4)cc3)nc2c1 | 99 | 100 | 27 |
| CCOc1cc(C(=O)N[C@@H](Cc2ccccc2)[C@H](O)CNC(C)(C)c2cccc(OC)c2)cc(N2CCCS2(=O)=O)c1 | 99 | 99 | 0 |
| Fc1ccc(NC(S)=NN=Cc2ccccn2)cc1 | 95 | 67 | 56 |
| CCNc1cc(-c2cccc(OC)c2)nc(Nc2ccc(F)cc2)n1 | 87 | 23 | 11 |
| CN1CCN(CC(=O)Nc2cccc(-c3ccc(-c4nc5cc(F)ccc5[nH]4)s3)c2)CC1 | 100 | 94 | 71 |
| CCN(CC)CCN(Cc1ccc(-c2ccc(C(F)(F)F)cc2)cc1)C(=O)Cn1c(CCc2cccc(F)c2F)nc(=O)c2cccnc21.O=C(O)C(O)C(O)C(=O)O | 100 | 89 | 75 |
| COc1ccc(CC2(c3ccc(F)cc3)N=C(N)N(CCCc3ccc(F)c(F)c3)C2=O)cc1.O=C(O)C(F)(F)F (stereo not drawn) | 98 | 98 | 42 |
| O=C(/C=C/c1ccc(Cl)cc1)NCCCCCN1CCCN(C(=O)Nc2cccc(Cl)c2)CC1 | 85 | 10 | 19 |
| COc1cc(NC(=O)/C=C/c2ccccc2OC(F)(F)F)cc(OCCN2CCC(O)(c3ccccc3)CC2)c1.O=C(O)C(=O)O | 100 | 50 | 61 |

| SMILES | Inhibition (Plasmodium falciparum [1]) [%] | Inhibition (Plasmodium falciparum [2]) [%] | Inhibition (HepG2) [%] |
| --- | --- | --- | --- |
| CN1CCC(Oc2ccc(CN3CC[C@H](NC(=O)c4cc(F)cc(F)c4)C3)c3ccccc23)C1.O=C(O)C(F)(F)F (stereo partly drawn) | 98 | 23 | 26 |
| CCOc1ccc(-c2n[nH]c(C(F)(F)F)c2-c2ccccc2OC)c(O)c1 | 86 | 12 | 22 |
| O=C(NCC1CCN(Cc2cccc(C(F)(F)F)c2)C1)c1cc(-c2cccc(C(F)(F)F)c2)cs1.O=C(O)C(F)(F)F (stereo not drawn) | 100 | 74 | 35 |
| CC(=O)Nc1nc(C(=O)Nc2cccc(-c3cccc(-c4nc5cc(F)ccc5[nH]4)c3)c2)cs1 | 100 | 100 | 39 |
| C=CCNC(=O)C(C)c1ccc2cc(OC)ccc2c1 (stereo not drawn) | 92 | 90 | 4 |
| Cc1[nH]c(C)c(-c2ccc(-c3cccc(Cl)c3)nc2)c(=O)c1Br | 96 | 96 | 10 |
| CCCCCCc1ncc(-c2cc3cc(O)c(-c4ccccc4)cc3oc2=O)s1 | 90 | 63 | 4 |
| CCOC(=O)CNCC(=O)c1ccc(OCc2ccccc2)cc1.Cl | 95 | 43 | 4 |
| COc1ccc2ncc(F)c(CCN3CC(O)C(CNCc4ccc5ccccc5c4)C3)c2n1.Cl (stereo not drawn) | 100 | 78 | 57 |
| C[C@@H]1CN(C(c2cccc(O)c2)c2cccc(C(=O)N(C)c3cccc(F)c3)c2)[C@@H](C)CN1C(c1cccc(O)c1)c1cccc(C(=O)N(C)c2cccc(F)c2)c1.Cl (stereo partly drawn) | 91 | 85 | 0 |
| O=C(CC(=O)C(F)(F)F)c1ccc2c(c1)OCO2 | 96 | 0 | 44 |
| O=C1C2C3SC(c4c3ccc3ccccc43)C2C(=O)N1c1ccccc1 (stereo not drawn) | 96 | 7 | 0 |
| O=C(O)C(F)(F)F.O=S(=O)(/C=C/c1ccccc1)N(Cc1ccc(-c2ccc(CNCCc3ccccn3)cc2)cc1)CC1CCCCN1 (stereo not drawn) | 100 | 97 | 46 |
| c1csc(-c2nc(NCC3CCCO3)ncc2-c2ccsc2)n1 (stereo not drawn) | 89 | 83 | 0 |
| Cl.O=C(Nc1ccc(C(=O)Nc2cccc(C3=NCCN3)c2)cc1)Nc1ccc(C2=NCCN2)cc1 | 96 | 98 | 0 |
